Measured values taken from the supplement of paper PMC8253809.

Key:
Assay in all cases: growth inhibition (% activity, log2 RLU normalised to DMSO / staurosporine); higher = more growth inhibition
Conditions in all cases: 33 µM
DIPGX29 = tested on: DIPGX29 (H3.3 K27M diffuse intrinsic pontine glioma line)
How it was run: (§1)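 pHGG cell lines and H9-derived neural stem cells were grown on Geltrex-coated 384-well plates. Approved drugs were added by pin tool at a single final concentration of about 33 μM, in triplicate, for 7 days at 37 °C, 5% CO2. CellTiter-Glo luminescence was log2-transformed and normalised per plate to % activity between solvent and positive control wells. The growth-inhibition value is the median over replicates.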

DIPGX37 = tested on: DIPGX37 (H3.3 K27M diffuse intrinsic pontine glioma line)
How it was run: as §1

DIPGX7 = tested on: DIPGX7 (H3.3 K27M diffuse intrinsic pontine glioma line)
How it was run: as §1

DIPGX9 = tested on: DIPGX9 (diffuse intrinsic pontine glioma line)
How it was run: as §1

HGGX39 = tested on: HGGX39 (paediatric high-grade glioma line)
How it was run: as §1

HGGX6 = tested on: HGGX6 (H3.3 G34R paediatric high-grade glioma line)
How it was run: as §1

HNSC = tested on: HNSC
How it was run: as §1

SUDIPGIV = tested on: SUDIPGIV (diffuse intrinsic pontine glioma line)
How it was run: as §1

SUDIPGVI = tested on: SUDIPGVI (diffuse intrinsic pontine glioma line)
How it was run: as §1

SUDIPGXIII = tested on: SUDIPGXIII (diffuse intrinsic pontine glioma line)
How it was run: as §1

SMILES | growth inhibition (DIPGX29) [%] | growth inhibition (DIPGX37) [%] | growth inhibition (DIPGX7) [%] | growth inhibition (DIPGX9) [%] | growth inhibition (HGGX39) [%] | growth inhibition (HGGX6) [%] | growth inhibition (HNSC) [%] | growth inhibition (SUDIPGIV) [%] | growth inhibition (SUDIPGVI) [%] | growth inhibition (SUDIPGXIII) [%]
COc1cc([C@@H]2c3cc4c(cc3[C@@H](O[C@@H]3O[C@@H]5CO[C@@H](C)O[C@H]5[C@H](O)[C@H]3O)[C@H]3COC(=O)[C@H]23)OCO4)cc(OC)c1O | 12.6 | 4.92 | 8.84 | 24.1 | 10.5 | 9.51 | 61.4 | 38.2 | 3.89 | 5.92
O=C(O)CSCC(=O)NC1CCSC1=O (stereo not given) | 0.54 | -0.388 | -0.264 | -0.495 | 0.576 | -1.19 | -1.48 | 0.118 | 1.47 | -6.51
O=C1O[C@H]([C@@H](O)CO)C([O-])=C1O.[Na+] | -5.78 | -2.29 | -0.532 | -4 | -3.28 | -5.19 | 6.78 | -3.14 | -6.63 | 2.95
C#CC1(O)CC[C@H]2[C@@H]3CCC4=CC(=O)CC[C@@H]4[C@H]3CC[C@@]21CC (stereo not given in full) | -0.0424 | 0.475 | -1.66 | 0.691 | 0.0435 | 0.889 | -0.272 | -0.687 | 1.24 | 1.03
O=c1[nH]cc(F)c(=O)[nH]1 | 5.88 | -2.07 | 2.93 | 10.5 | 5.4 | 7.93 | 25.3 | 14.4 | 4.5 | 2.68
N#CC[C@H](C1CCCC1)n1cc(-c2ncnc3[nH]ccc23)cn1 | -0.711 | -0.293 | 0.591 | -1.04 | 1.2 | -0.228 | -3.15 | -1.09 | 1.18 | -0.858
CC(=O)Oc1ccccc1C(=O)O | 0.978 | 2.47 | 1.52 | 1.57 | 2.08 | 4 | 0.311 | -1.34 | 2.68 | -16
COc1c2ccoc2cc2oc(=O)ccc12 | 0.175 | -0.379 | 0.232 | 1.51 | 1.71 | 2.12 | -1.02 | 0.44 | 0.394 | -0.028
O=C1CCc2cc(OCCCCc3nnnn3C3CCCCC3)ccc2N1 | 3.36 | 2.01 | 4.29 | 2.35 | 7.05 | 2.3 | 4.38 | 3.38 | 3.43 | 1.12
CCCC(C(=O)OCCN(CC)CC)(c1ccccc1)c1ccccc1 | 3.18 | 1.54 | 2.35 | 0.685 | 0.885 | 3.92 | 4.69 | 1.52 | 1.12 | 2.55
CCN(CC)CCOC(=O)c1ccc(N)cc1 | 1.14 | -1.44 | 2.21 | 1.17 | 3.11 | 0.874 | 2.07 | 1.58 | 1.31 | 0.856
Cc1ccccc1N1C(=O)c2cc(S(N)(=O)=O)c(Cl)cc2NC1C (stereo not given) | -2.6 | 0.236 | -3.01 | -0.0701 | -1.7 | -0.825 | -3.02 | -1.65 | -1.57 | -0.324
Nc1ccc(S(=O)(=O)Nc2ccccn2)cc1 | 0.131 | -0.785 | -0.925 | -0.171 | 0.333 | 0.609 | 0.764 | -1.02 | 1.15 | -1.65
Clc1ccc2nsnc2c1NC1=NCCN1 | -1.22 | -2.25 | -1.44 | -1.35 | -0.915 | -1.61 | -2.35 | -2.55 | -2.56 | -1.44
Cc1ccccc1C(=O)Nc1ccc(C(=O)N2CCCC(O)c3cc(Cl)ccc32)c(C)c1 (stereo not given) | 1.7 | 2.36 | 1.66 | 1.96 | 5.63 | 2.91 | 3.21 | 2.35 | 3.58 | 0.514
Cn1c(=O)c2c(ncn2CC(O)CO)n(C)c1=O (stereo not given) | 1.16 | 3.99 | 1.95 | 1.42 | 2.44 | -0.962 | 2.09 | 1.65 | 3.1 | -0.692
CN(C)/N=N/c1[nH]cnc1C(N)=O | 5.71 | 3.55 | 2.2 | 3.08 | 9.03 | 7.4 | 4.41 | 12.8 | 2.55 | 0.947
CC(C(=O)O)c1ccc(-c2ccccc2)c(F)c1 (stereo not given) | 0.779 | 3.25 | 1.53 | 1.06 | 2.57 | 1.43 | 0.919 | -4.24 | 2.75 | -0.916
CSc1nc2cc(Cl)c(Oc3cccc(Cl)c3Cl)cc2[nH]1 | 1.22 | -0.121 | -0.253 | 0.647 | 4.81 | 3.1 | -0.0294 | 2.29 | 1.54 | 2.86
Cc1cc(C(C)(C)C)c(O)c(C)c1CC1=NCCN1 | 0.231 | 3.01 | 1.52 | 2.19 | 1.3 | 0.112 | 0.146 | 1.18 | 1.88 | 0.459
CC(=O)CCCCn1c(=O)c2c(ncn2C)n(C)c1=O | 0.465 | 1.18 | 0.88 | 0.578 | 2.34 | 2 | 1.61 | -0.648 | 2.85 | 0.487
OC(CCN1CCCCC1)(c1ccccc1)c1ccccc1 | -0.46 | 1.3 | -0.768 | -0.762 | -0.68 | 0.348 | -1.66 | -1.24 | 0.131 | 1.07

SMILES | growth inhibition (DIPGX29) [%] | growth inhibition (DIPGX37) [%] | growth inhibition (DIPGX7) [%] | growth inhibition (DIPGX9) [%] | growth inhibition (HGGX39) [%] | growth inhibition (HGGX6) [%] | growth inhibition (HNSC) [%] | growth inhibition (SUDIPGIV) [%] | growth inhibition (SUDIPGVI) [%] | growth inhibition (SUDIPGXIII) [%]
CCCCC(=O)O[C@]1(C(=O)CO)[C@@H](C)C[C@H]2[C@@H]3CCC4=CC(=O)C=C[C@]4(C)[C@@]3(F)[C@@H](O)C[C@@]21C | 2.95 | 4.71 | 0.933 | 4 | 3.19 | 1.27 | 0.754 | 0.551 | 2.82 | 2.04
CN(C)CCC(c1ccccc1)c1ccccn1 (stereo not given) | 1.43 | 4.57 | 2.52 | 0.794 | 3.82 | 3.28 | 1.8 | 1.78 | 2.2 | 0.511
NC(CO)(CO)CO | 0.378 | 1.73 | 0.549 | 1.18 | 1.76 | 0.412 | 0.671 | 1.48 | 2.52 | 0.677
CN(C)c1ccc(C(=C2C=CC(=[N+](C)C)C=C2)c2ccc(N(C)C)cc2)cc1 | 39.6 | 42.1 | 42.3 | 41.4 | 51.4 | 48.2 | 72.2 | 43.1 | 50 | 74.4
Clc1ccc(CCC(Cn2ccnc2)Sc2c(Cl)cccc2Cl)cc1 (stereo not given) | 5.06 | 1.97 | 3.57 | 4.57 | 13.2 | 10.2 | 10.2 | 13.5 | 4.83 | 11.4
CCCc1nc(C(C)(C)O)c(C(=O)OCc2oc(=O)oc2C)n1Cc1ccc(-c2ccccc2-c2nnn[nH]2)cc1 | -1 | 0.0168 | -0.622 | 0.493 | -1.5 | -3.62 | 12.4 | -1.28 | -2.12 | -2.02
O=c1n(CCCN2CCN(c3cccc(Cl)c3)CC2)nc2ccccn12 | 3.64 | 2.01 | 4.26 | 3.67 | 4.78 | 3.57 | 6.62 | 2.09 | 4.36 | 0.00306
CC(C)(C)CC(C)(C)c1ccc(OCCOCC[N+](C)(C)Cc2ccccc2)cc1 | 65.1 | 71.8 | 69 | 43.5 | 64.3 | 43.9 | 82.7 | 47.1 | 64.5 | 73.4
COc1ccccc1N1CCN(CC(O)COc2cccc3ccccc23)CC1 (stereo not given) | 0.825 | 1.5 | 3.11 | 4.27 | 2.32 | 1.78 | 0.281 | -1.37 | 0.873 | -16
COc1ccc(C2C(=O)c3ccccc3C2=O)cc1 | -0.495 | 1.03 | -0.141 | 0.658 | -0.413 | 1.25 | 2.05 | -1.32 | -1.7 | 1.54
NCCc1ccc(O)c(O)c1 | -0.86 | 1.63 | -0.591 | 0.714 | 0.908 | -1.23 | 5.73 | 1.26 | 0.907 | -1.27
CN(C)c1cc(NC(=O)CNC(C)(C)C)c(O)c2c1CC1CC3C(N(C)C)C(=O)C(C(N)=O)=C(O)C3(O)C(=O)C1=C2O (stereo not given) | -2.13 | -0.102 | -0.656 | -1.41 | -1.33 | -2.33 | -2.93 | -2.9 | -1.89 | 0.694
CC(C(=O)O)c1ccc2c(c1)CC(=O)c1ccccc1S2 (stereo not given) | 1.3 | 4.16 | 2.06 | 1.25 | 2.45 | 2.99 | 1.66 | -1.48 | 4.71 | 0.56
C[C@@H]1C/C=C/C=C/C=C/C=C/[C@H](O[C@@H]2O[C@H](C)[C@@H](O)[C@H](N)[C@@H]2O)C[C@@H]2O[C@](O)(C[C@@H](O)C[C@H]3O[C@@H]3/C=C/C(=O)O1)C[C@H](O)[C@H]2C(=O)O | 1.2 | 2.42 | 1.64 | 1.2 | 1.86 | 0.734 | -0.468 | 0.119 | 3.23 | 0.668
Cc1cn(C2C=CC(CO)O2)c(=O)[nH]c1=O (stereo not given) | 0.293 | -1.7 | -0.477 | 0.481 | -0.264 | -0.492 | 1.41 | -1.27 | 1 | 0.705
CC[C@H](C)C(=O)O[C@H]1C[C@H](O)C=C2C=C[C@H](C)[C@H](CC[C@@H](O)C[C@@H](O)CC(=O)O)[C@H]21 | 1.52 | -5.39 | 5.32 | 1.14 | 8.71 | 5.23 | 17.3 | 1.99 | -4.73 | 2.62
CNC(=C[N+](=O)[O-])NCCSCc1csc(CN(C)C)n1 | -0.765 | -2.32 | -0.581 | 0.0593 | 0.382 | 0.506 | -0.992 | -0.124 | 0.207 | 0.421
CC1(C)S[C@@H]2[C@H](NC(=O)[C@H](NC(=O)N3CCNC3=O)c3ccccc3)C(=O)N2[C@H]1C(=O)O | -0.235 | 0.459 | -0.00643 | 0.298 | 1.59 | -0.0472 | -1.56 | -0.88 | -1.06 | -0.815
CC(C)(O)c1ccccc1CC[C@@H](SCC1(CC(=O)O)CC1)c1cccc(/C=C/c2ccc3ccc(Cl)cc3n2)c1 | -0.862 | 0.461 | -2.4 | -1.33 | -0.172 | -2.63 | -3.15 | -1.21 | -0.324 | -15.7
O=C(NC[C@H]1CN(c2ccc(N3CCOCC3=O)cc2)C(=O)O1)c1ccc(Cl)s1 | -0.891 | 0.377 | -0.155 | -1.03 | 0.0326 | 0.545 | 0.606 | 3.01 | -0.593 | 1.19
Clc1ccc(CSC(Cn2ccnc2)c2ccc(Cl)cc2Cl)cc1 (stereo not given) | 3.26 | -0.102 | 3.59 | 1.99 | 11.1 | 8.31 | 9.42 | 16.1 | 3.55 | 10.8
CCCSc1nc(N[C@@H]2C[C@H]2c2ccc(F)c(F)c2)c2nnn([C@@H]3C[C@H](OCCO)[C@@H](O)[C@H]3O)c2n1 | 2.23 | 3.23 | 4.99 | 1.97 | 5.25 | 1.74 | 20.6 | 3.4 | 3.52 | 0.841
